High-throughput results as filed in PubChem BioAssay.
Hits are enriched below; roughly 2.1% of the tested compounds scored in any of these assays.
aSyn rescue: qHTS of alpha-syn Inhibitors; Potency, µM (doses to about 46.1 µM), usual class: activators; AID 652106, 2013; hit rate 0.14% among 370,000; Yeast expressing alpha-synuclein, growth rescue, BacTiter-Glo, 24 h; note: nearly all actives have a fitted effect of over 65% in size
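Readout is rescue of growth in alpha-synuclein-expressing yeast, so inhibitors of toxicity appear as activators. Growth after 24 hr at 30 deg C in galactose medium is quantified by luminescence.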
FUS yeast rescue: qHTS for Suppressors of FUS Proteinopathy: Primary screen using FUS-linked yeast assay; S. cerevisiae FUS-expressing, growth rescue, OD600, 24 h; Potency, µM (highest dose often 76.6 µM), actives largely listed as activators; hit rate 0.24% among 390,000; note: nearly all actives have a fitted effect of over 55% in size
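FUS-expressing yeast, raffinose-pregrown, induced in 2% galactose minimal medium at OD 0.005; compounds in a dilution series, 24hr at 30C. Growth restoration read as absorbance at 600 nm. CP55940 positive control, DMSO negative.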
Abeta rescue: qHTS for compounds that reverse cellular toxicity of Amyloid beta (A-beta) peptide in yeast: Primary Screen | yeast expressing A-beta42, growth rescue, OD600, 48 h; response scale: 0% DMSO, 100% iron-clioquinol control | Potency, µM (series often up to 46.1 µM), usual class: activators | hit rate 0.063% among 410,000; note: nearly all actives have a fitted effect of over 55% in size
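Yeast growth medium received pinned compounds, then yeast cells expressing toxic A-beta were added; plates incubated at 30 C for 48 hr. Growth read as absorbance at 600 nm, normalized to DMSO and equimolar FeCl3 plus clioquinol controls.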
TDP43 rescue: qHTS of TDP-43 Inhibitors; hit rate 1.8% among 410,000; Potency, µM (doses to about 46.1 µM), most hits filed as activators; TDP-43 expressing yeast growth rescue, BacTiter-Glo, 24 h; note: nearly all actives have a fitted effect of over 50% in size
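Cell-based yeast growth screen: TDP-43 expression induced in galactose, inoculum OD600=0.02 after raffinose pregrowth to mid-log. Read-out BacTiter-Glo luminescence at 24 hr, 30 deg C; inhibition of toxicity seen as signal increase.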
Large screens that a line does not name were inactive. Calls come from the whole dose curve; as a rule, active = well fitted curve in the direction sought with a large enough effect; inconclusive = small, poorly fitted or top-dose-only effect, or another doubt; inactive = no such curve, though single readings can be large; an effect the other way counts as inactive or inconclusive.

Cc1ccc2nc3ccc(N4CCN(C)CC4)nn3c(=O)c2c1	none (no result: FUS yeast rescue)
O=C(C[n+]1ccccc1Br)c1ccc(O)c(O)c1	none (no result: FUS yeast rescue, Abeta rescue, TDP43 rescue)
Cc1ccc(-c2nc3cccnc3s2)cc1NS(=O)(=O)c1cccs1	TDP43 rescue 11µM
COc1ccc(C2=Nn3c(nnc3-c3ccccc3Cl)SC2)cc1OCC1CC1	none (no result: aSyn rescue, TDP43 rescue)
OC(c1ccc(F)c(F)c1)c1nc(-c2ccoc2)cs1 (stereo unspecified)	none
COc1ccccc1OCCNS(=O)(=O)c1ccc2oc3ccccc3c2c1	aSyn rescue inconclusive, TDP43 rescue 16µM
O=C1CSC2(C(=O)N(Cc3cccc(F)c3)c3ccccc32)N1c1cccc(C(F)(F)F)c1 (stereo unspecified)	aSyn rescue inconclusive, TDP43 rescue 22.4µM
CC(C)(C)Cc1c(-c2ccco2)nc2ccc(Cl)cn12	aSyn rescue inconclusive, TDP43 rescue 11.2µM
CCCN1CNc2c(c(=O)[nH]c(=S)n2CCc2ccc(C)cc2C)C1	none (no result: FUS yeast rescue, Abeta rescue, TDP43 rescue)
O=C(Cn1nc(Cl)nc1Cl)c1ccc2c(c1)OCCO2	FUS yeast rescue inconclusive, TDP43 rescue 11µM
O=C1C(Cc2ccccc2)Nc2ncnc(N3CCN(c4ccccc4)CC3)c2N1Cc1ccccc1 (stereo unspecified)	none
COc1ccc(C=NNC(=O)NN=Cc2ccc(OC)c(OC)c2)cc1OC	none
CCOc1ccc(NS(=O)(=O)c2ccc(-c3cnc(C4CC4)o3)cc2)cc1	aSyn rescue inconclusive, FUS yeast rescue inconclusive, TDP43 rescue 35µM (no result: Abeta rescue)
O=[N+]([O-])c1cccnc1N1CCC(c2cc(-c3ccc(Cl)cc3Cl)n[nH]2)CC1	aSyn rescue inconclusive, FUS yeast rescue 25.1µM, Abeta rescue inconclusive, TDP43 rescue inconclusive
O=C1CCC/C1=C/Nc1ccc2c(c1)OCO2	none (no result: aSyn rescue)
OCC1O[C@H]([S-])[C@H](O)[C@@H](O)[C@@H]1O.[Au+] (stereo partly specified)	none (no result: FUS yeast rescue, Abeta rescue, TDP43 rescue)
COc1ccc(NC(=O)c2ccco2)cc1NC(=O)c1ccc(OC(C)C)cc1	FUS yeast rescue inconclusive, TDP43 rescue 14µM (no result: aSyn rescue)
COc1ccccc1N1CCN(C(=O)c2oc3cc(C)c(C)cc3c2C)CC1	none
Cn1c(=O)c2c(nc(Oc3cccc(Br)c3)n2C)n(C)c1=O	Abeta rescue inconclusive, TDP43 rescue 12.6µM
CCCCOCCCNC(=O)C[C@H]1C(=O)N(CCCOC)C2=CCCCC[C@]21C(=O)OC	none (no result: aSyn rescue, Abeta rescue, TDP43 rescue)
COc1ccc(Nc2cnn(-c3nc4ccccc4s3)c(=O)c2Cl)cc1	TDP43 rescue 8.9µM (no result: FUS yeast rescue)
c1ccc(-c2csc(-n3cnnn3)n2)cc1	TDP43 rescue 11µM
O=C(N/N=C/C(Br)=C/c1ccccc1)C(O)c1ccccc1 (stereo unspecified)	none
CCC(=O)N1CCc2cc(Br)cc(S(=O)(=O)N3CCCC(C(=O)Nc4ccc(C(C)C)cc4)C3)c21 (stereo unspecified)	FUS yeast rescue 8.9µM (no result: aSyn rescue)
Cc1ccccc1-c1ccc(CN2C(C(C)C)C(=O)N(Cc3cn(CCC4OCCO4)nn3)CCS2(=O)=O)cc1 (stereo unspecified)	aSyn rescue inconclusive, FUS yeast rescue 10µM, TDP43 rescue inconclusive
COc1cc(N2C(=O)C=CC2=O)ccc1N1C(=O)C=CC1=O	TDP43 rescue 20µM (no result: FUS yeast rescue)
CC1CCN(c2nc(-c3ccncc3)nc3ccccc23)CC1	aSyn rescue inconclusive, TDP43 rescue 13µM
COc1ccccc1CCNC(=O)C1CCC(=O)N(Cc2ccccc2OC)C1 (stereo unspecified)	none
COc1ccc(-c2cccc(NS(=O)(=O)c3cccs3)c2)nn1	none (no result: aSyn rescue)
O=C(O)CN1C(=O)/C(=C/C=C/c2ccccc2)SC1=S	none
CC[C@H](C)[C@@H]1NC(=O)[C@H]([C@@H](C)CC)NC(=O)[C@@H](CC(C)C)NC(=O)[C@H](Cc2ccccc2)NC(=O)[C@H](Cc2ccccc2)NC(=O)[C@@H]2CCCN2C(=O)[C@@H]2CCCN2C(=O)[C@H](C(C)C)NC(=O)[C@H](CC(C)C)NC1=O	FUS yeast rescue 18µM
CC1(C(=O)NCc2ccc(F)c(F)c2)Cc2c(-c3ccccc3)ccnc2O1 (stereo unspecified)	TDP43 rescue 35µM
Cc1ccc(NC(=O)[C@@H]2CCCN2S(=O)(=O)c2cccc3cccnc23)c(C)c1	none (no result: aSyn rescue, Abeta rescue, TDP43 rescue)
Cc1ccc(NS(=O)(=O)c2cc(C(=O)NCCSc3ccc(C)cc3)ccc2C)cc1	none
CC1CCN(c2nc3ccc(C(=O)O)cc3s2)CC1	TDP43 rescue 4µM (no result: FUS yeast rescue)
CC1Cc2ccccc2N1c1ncnc2nc[nH]c12 (stereo unspecified)	TDP43 rescue 20µM
O=C(COCc1cc(-c2cccs2)on1)N1CCN(c2ccc(F)cc2)CC1	TDP43 rescue 16µM (no result: aSyn rescue)
FC(F)(F)c1cc(CCN2C(=S)NC[C@@H]2Cc2ccccc2)cc(C(F)(F)F)c1	FUS yeast rescue inconclusive, Abeta rescue inconclusive, TDP43 rescue 22µM
CCC(=O)N1c2ccc(S(=O)(=O)N3CCN(c4ccccc4Cl)CC3)cc2CC1C (stereo unspecified)	FUS yeast rescue inconclusive, TDP43 rescue 35µM
CCCCc1c(C)c2cc(C)ccc2[nH]c1=O	TDP43 rescue 10µM
N/C(=N\OC(=O)c1ccc([N+](=O)[O-])cc1)c1cccnc1	none
CCc1cccc(C)c1NC(=O)COCc1cc(-c2ccc3c(c2)OCO3)on1	none (no result: aSyn rescue)
O=C(Nc1ccccc1Cl)c1ccc(-c2ccccn2)s1	TDP43 rescue 11µM
O=C(Nc1ccc(F)c(Cl)c1)c1cc(C2CCCCN2C(=O)C2CC2)on1 (stereo unspecified)	none
CC(=O)c1cccc(NC(=S)NC(=O)c2ccc(Br)cc2)c1	none (no result: FUS yeast rescue)
O=C(c1cc(=O)c2ccccc2o1)N1CCN(c2ccccc2F)CC1	TDP43 rescue 14µM
COc1ccc(CC(=O)OCC(=O)NC(=O)NC23CC4CC(CC(C4)C2)C3)cc1	Abeta rescue inconclusive
Cc1cc(S(=O)(=O)Nc2cccnc2)c(C)s1	none
Cc1cc(C)c(C#N)c(SCC(=O)c2cccs2)n1	TDP43 rescue 2.8µM
CC(C)CCNC(=O)CSc1nc2c(c(=O)[nH]1)CCC2	none (no result: aSyn rescue, Abeta rescue, TDP43 rescue)
COC(=O)c1cccc(CN2C(=O)SC(Nc3ccc(C)cc3)C2=O)c1 (stereo unspecified)	Abeta rescue inconclusive
O=C(CS(=O)c1ccc(C(F)(F)F)cc1[N+](=O)[O-])Oc1ccccc1 (stereo unspecified)	TDP43 rescue 22µM
CCOc1ccc(Nc2nc(N)c(C(=O)c3ccccc3Cl)s2)cc1	TDP43 rescue 35µM (no result: aSyn rescue)
COC(=O)NC(=S)Nc1ccc(Oc2ccc(Cl)cc2)c(Cl)c1	none
Cc1csc2nc(COC(=O)c3ccc(NC(=O)c4ccccc4Br)cc3)cc(=O)n12	none (no result: aSyn rescue)
Cc1nnc(NC(=O)c2ccc3ccccc3c2)o1	aSyn rescue inconclusive, Abeta rescue 16µM, TDP43 rescue inconclusive
